Source: PubChem
Only a selection was taken, and hits are over-represented in it overall.
IL-1B inflam inh = inhibitors of inflammasome signaling (IL-1 beta secretion); THP-1 LPS/ATP IL-1B secretion, AlphaLISA, 16 h; stronger effect = lower value; activity change, % at 57.5 µM; actives 4.7% (n = 360,000); AID 743279; in the data active means activity change below about -50%; inconclusive means mostly about -30% to -49%
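THP-1 cells pretreated 1 hr with compounds (up to 57.5 uM final), then stimulated with LPS (250 ng/mL final) plus ATP (1.25 mM final); secreted IL-1B measured by AlphaLISA after 16 hr, decreased signal indicating inhibition.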
12-LOX inh = blocks human arachidonate 12S-lipoxygenase | P18054 | actives 1.1% (n = 580,000) | Potency, µM (doses to about 108 µM), hits mostly inhibitors | purified 12hLO, xylenol orange hydroperoxide absorbance
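Hydroperoxide product was detected by ferrous iron/xylenol orange as the 573 to 405 nm absorbance ratio. Arachidonic acid at 40 uM (final) was turned over for 30 min at room temperature by 150 nM human 12hLO, pH 7.0 Hepes buffer, after 15 min compound preincubation.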
HT1080 IDH1KD tx = HT-1080 IDH1 knockdown cell toxicity (counter line). HT-1080 IDH1 knockdown viability, ATP luminescence, 48 h. Potency, µM (highest dose often 46.1 µM), usual class: cytotoxic. actives 2% (n = 360,000)
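% activity derives from luminescence (CellTiter-Glo), normalised to DMSO and no-cell wells. HT-1080-IDH1KD cells, 750/well, had 48 h compound exposure at 37 °C.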
HT1080-NT tox = kills 2HG-producing HT-1080-NT fibrosarcoma cells. HT-1080-NT fibrosarcoma viability, CellTiter-Glo ATP luminescence, 48 h. Potency, µM (series often up to 46.1 µM), actives largely listed as cytotoxic. actives 1.6% (n = 360,000). AID 686970;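 further: NT is the 2HG producing partner of a matched IDH1 knockdown line; nearly all actives have a fitted effect of over 55% in size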
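Viability of the 2HG-overproducing fibrosarcoma line after 48 hours of compound exposure at 37 degrees C was determined by luminescence with CellTiter-Glo, and concentration-effect curves were then fitted and categorized.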
DT40 TDP1 no CPT = qHTS for Inhibitors of human tyrosyl-DNA phosphodiesterase 1 (TDP1): qHTS in cells in absence of CPT; DT40 Tdp1-/- hTDP1 cells, no CPT, ATP luminescence, 48 h; Potency, µM (doses to about 46.2 µM), most hits filed as inhibitors; actives 15% (n = 420,000); AID 686978, 2013; further: nearly all actives have a fitted effect of over 55% in size
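Cells were dispensed at 400 per well, compounds added by pin tool, plates incubated ≥48 hr at 37 °C, then CellTiter-Glo added for 30 min at room temperature before luminescence reading. Line: DT40 Tdp1-/- complemented with hTDP1; camptothecin omitted.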
DT40 TDP1 CPT = DT40-hTDP1 cell growth loss with CPT; chicken DT40 Tdp1-/-;hTDP1 cells + 20 nM CPT, ATP luminescence, 48 h; Potency, µM (doses to about 46.2 µM), actives largely listed as inhibitors; actives 12% (n = 420,000); further: nearly all actives have a fitted effect of over 55% in size
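Chicken DT40 Tdp1-/- cells stably complemented with human TDP1 were seeded at 400 cells/well in medium containing 20 nM camptothecin, exposed to pin-transferred compounds, and grown at 37 °C for at least 48 hr. Viability was read as ATP luminescence.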
Numbers stand for hits; 0 = inactive; ? = inconclusive; - = no result shown. Unless noted, the call rests on the fitted dose curve; in most records, active means well fitted curve in the direction sought with a large enough effect; inconclusive means small, poorly fitted or top-dose-only effect, or another doubt; inactive means no such curve, though single readings can be large; an effect the other way counts as inactive or inconclusive.

SMILES | IL-1B inflam inh | 12-LOX inh | HT1080 IDH1KD tx | HT1080-NT tox | DT40 TDP1 no CPT | DT40 TDP1 CPT
CC(C)=CC[C@@H](O)C1=CC(=O)c2c(O)ccc(O)c2C1=O | - | 2.17µM | - | - | - | -
CCN(CC)c1ccc(C(=O)N2CCC(c3ccncc3)CC2)cc1 | - | 0 | - | - | 3.3µM | 21µM
Cc1ccc(-c2cc(C(=O)N3CCN(C(=O)c4ccco4)CC3)c3ccccc3n2)o1 | - | 18µM | - | - | - | -
C#CCNC(=O)CC[C@@H]1CNC(=O)[C@@H]2C[C@H](NC(=O)Nc3ccc(F)cc3F)CN12 | - | 0 | - | - | - | -
CC(C)COC(=O)CN1C(=O)S/C(=C/c2ccc(Cl)cc2)C1=O | - | 0 | - | - | - | -
CC(=O)c1cccc(OCC(O)CNCCc2ccc(Cl)cc2)c1 (stereo not drawn) | ? | ? | 0 | 0 | 0 | ?
CCOc1ccc(NC(=O)N2CCc3cc(OC)c(OC)cc3C2CNC(=O)c2ccco2)cc1 (stereo not drawn) | - | 0 | - | - | - | -
O=C(N/N=C/c1cccc(Oc2ccc([N+](=O)[O-])cc2[N+](=O)[O-])c1)c1cncc(Br)c1 | 0 | 0 | 11µM | ? | 18µM | ?
CCOc1cc(/C=C2/NC(=O)NC2=O)ccc1OCc1ccc(Cl)cc1Cl | - | 0 | - | - | - | -
O=S1(=O)CC(N2CCCCC2)CN1Cc1cn(Cc2ccc(Cl)cc2)nn1 (stereo not drawn) | 0 | 0 | 0 | 0 | 0 | 0
CCc1cccc(NC(=O)Cc2ccc(OC)c(OC)c2)c1 | 0 | 0 | 0 | 0 | 13µM | ?
Cc1ccc2nc3c(c(Nc4ccc(O)cc4)c2c1)CCC3 | 0 | 0 | 0 | 0 | 18µM | ?
CCOC(=O)c1cccc(NC(=O)c2cc(C)nc3c2c(C)nn3-c2ccc(C)cc2)c1 | - | 0 | - | - | 21µM | ?
CCCCNC(=O)c1nc(C2CCN(S(=O)(=O)c3c(F)cccc3F)CC2)oc1-c1cccc(C(F)(F)F)c1 | 0 | 0 | 0 | 0 | 0 | 0
CC[N+]1(CC(=O)c2ccc(I)cc2)CCCCC1 | - | - | - | - | 0 | ?
COc1cc(NC(=O)c2ccccc2OCc2ccccc2)cc(OC)c1OC | 0 | 0 | 0 | 0 | 16µM | ?
Cc1cc2nc(CSc3ccc(NC(=O)c4ccccc4C(F)(F)F)cc3)cc(=O)n2o1 | - | 0 | - | - | - | -
COC(C(=O)Nc1ccnn1C1CCN(C(=O)C2CCC2)CC1)c1ccccc1 (stereo not drawn) | - | 0 | - | - | - | -
c1ccc(CNc2ncnc3c2cnn3Cc2ccccc2)cc1 | 0 | 0 | 7.94µM | 7.94µM | 13µM | 13µM
Cn1cc(C#N)cc1C(=O)N1CCCC(C)(Cc2ccc3c(c2)OCO3)C1 (stereo not drawn) | - | 0 | - | - | - | -
CCOC(=O)N1CCC(NC(=O)c2cnn(-c3ccc(C)cc3)c2-n2cccc2)CC1 | - | 0 | - | - | 25.9µM | ?
CN(C)S(=O)(=O)c1ccc2oc(SCCOc3ccccc3F)nc2c1 | - | 0 | - | - | - | -
COc1ccc(OC)c(-n2c(=O)c3ccccc3c3ccccc3c2=O)c1 | -89 | 0 | 0 | 0 | 0 | 0
COc1ccc2cc3cc(C(=O)N4CC(C)CC(C)C4)oc3nc2c1 (stereo not drawn) | 0 | - | ? | ? | 0 | 0
Cc1cc(N/N=C/c2ccc(Cl)cc2Cl)nc(NCc2ccccc2)n1 | 0 | 0 | ? | 0 | 7.3µM | 10µM
O=C(Nc1cc(C(F)(F)F)ccc1N1CCOCC1)C1Cc2ccccc2CN1C(=O)c1ccco1 (stereo not drawn) | 0 | ? | 0 | 0 | ? | 16µM
